CD40 NFkB inh: CD40 pathway inhibition in BL2 cells; BL2 NF-kB luciferase reporter, CD40L-induced, 4 h; inhibition, % at 10 µM; AID 1053188; 83,000 tested, 0.94% active;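 active = mean inhibition of at least 50% with a set share of replicates also reaching that level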;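 note: 0% = neutral control wells and 100% = IKK inhibitor VII at 50 µM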
The depositor's hits bear a star; ! = not active in a repeat; [ ] = dose if it differs, or a comment. The sample as a whole holds a higher share of hits than the screen did.

SMILES	CD40 NFkB inh
Cc1noc(C)c1S(=O)(=O)Nc1ccc2c(c1)C(=O)N([C@@H](C)CO)C[C@@H](C)[C@@H](CN(C)Cc1ccc3c(c1)OCO3)O2	-3.1[25 µM]
CCOC(=O)Cn1cnc2c(sc3nc(C)cc(C)c32)c1=O	-74.6
c1ccc(N=Nc2ccc(C3=NCCO3)cc2)cc1	13.7
NC1=CC(=O)C(=O)c2ccccc21	-12.3
COc1ccccc1CN(C)C[C@@H]1OCc2ccccc2-c2ccccc2C(=O)N([C@@H](C)CO)C[C@@H]1C	-12.8[25 µM]
C[C@@H]1CN([C@H](C)CO)C(=O)c2cc(NC(=O)CCC(F)(F)F)ccc2O[C@H]1CN(C)Cc1ccc(Oc2ccccc2)cc1	-4.1
CCOC(=O)N1CCN(S(=O)(=O)c2ccc3c(c2)CCN3C(=O)C2CCC2)CC1	2.6
CCC(=O)c1ccc2c(c1)OCCO2	0.4
O=C(NCCc1ccccc1)[C@@H]1[C@@H](CO)[C@@H]2Cn3c(cccc3=O)[C@H]1N2CC1CC1	-0.6[25 µM]
COc1ccc2c3c([nH]c2c1)[C@H](CO)N(C(=O)Nc1c(C)noc1C)CC31CN(CC2CCOCC2)C1	-9.8[25 µM]
COc1ccccc1CN(C)C[C@@H]1OCc2ccccc2-c2ccccc2C(=O)N([C@H](C)CO)C[C@@H]1C	-3.1[25 µM]
COc1ccc(-c2cc(NC=O)c3ncc(-c4cccc(C(=O)N(C)C)c4)n3c2)cn1	-19.6
CCOC(=O)c1sc2ccccc2c1OC(=O)c1ccccc1OC	64.2*
COc1ccccc1N(CC(=O)N(CC(C)C)CC(C)C)S(=O)(=O)c1cccs1	14.1
CC(=O)NC[C@H]1[C@@H](c2ccc(-c3cccnc3)cc2)[C@@H](CO)N1C(=O)C1CCC1	3.1[25 µM]
C[C@H]1CN([C@@H](C)CO)C(=O)Cc2cc(NS(=O)(=O)c3ccc(F)cc3)ccc2O[C@@H]1CN(C)Cc1ccncc1	2.7[25 µM]
C[C@@H]1CN([C@H](C)CO)C(=O)c2ccccc2-c2ccccc2CO[C@@H]1CN(C)Cc1ccc(C(=O)O)cc1	-8.0
O=C(Nc1ccccc1F)N1CCCCN2[C@H](CO)[C@H](c3ccc(/C=C/c4ccccc4)cc3)[C@H]2C1	88.5*[25 µM]
O=C(Nc1ccccc1F)N1CCCCN2[C@H](CO)[C@H](c3ccc(/C=C/c4ccccc4)cc3)[C@@H]2C1	14.4[25 µM]
Nc1c(C(=O)N2CCOCC2)sc2nc3c(cc12)CCC3	-50.9
CCCCCCCCNC(=O)C(Cc1ccc(OCc2ccncc2)cc1)NC(=O)C1CCC(CN)CC1 (configuration not stated)	7.6[25 µM]
CN(C)C(=O)c1cccc(-c2ccc3n(c2=O)C[C@H]2[C@H](CO)[C@@H](C(=O)NCC(F)(F)F)[C@@H]3N2C)c1	-7.7[25 µM]
O=C(C[C@@H]1C[C@@H]2c3cc(NC(=O)c4cccnc4)ccc3O[C@@H]2[C@H](CO)O1)NC1CCCCC1	-25.9[25 µM]
Nc1nc2c(F)cccc2s1	-0.1
C[C@@H]1CCCCO[C@H](CN(C)Cc2ccccc2)[C@H](C)CN([C@H](C)CO)C(=O)c2cc(NC(=O)Nc3ccc(F)cc3)ccc2O1	23.9
SMILES	CD40 NFkB inh
CCOC(=O)N(C)C[C@@H]1OCc2ccccc2-c2c(n(C)c3ccccc23)C(=O)N([C@H](C)CO)C[C@@H]1C	16.9
Cc1cc(NC(=O)c2ccc3c(c2)OCCO3)no1	78.5*
CCOC(=O)c1c(SCCN2CCCCC2)n(-c2ccccc2)c(=S)n(-c2ccccc2)c1=O	95.4*
C[C@H](CO)N1C[C@H](C)[C@H](CN(C)Cc2ccc(Oc3ccccc3)cc2)OCc2ccccc2-c2ccccc2C1=O	57.2*[25 µM]
COc1ccc(C(=O)Nc2ccc3ccccc3n2)c(OC)c1OC	51.4*
C[C@@H]1CN(C)C(=O)c2cc(N)ccc2O[C@H]1CN(C)C(=O)OC(C)(C)C	0.3
Cc1ccc(S(=O)(=O)N(C)C[C@@H]2OCCCC[C@@H](C)Oc3ccc(NC(=O)c4ccncc4)cc3C(=O)N([C@@H](C)CO)C[C@@H]2C)cc1	9.7[25 µM]
Cc1ccc(S(=O)c2ccc([N+](=O)[O-])c3nonc23)cc1 (configuration not stated)	87.5*
C[C@@H]1CN([C@@H](C)CO)C(=O)c2ccccc2-c2ccccc2CO[C@H]1CN(C)C(=O)Nc1ccc2c(c1)OCO2	-2.5[25 µM]
O=C(NC1Cc2ccccc2C1)[C@H]1N[C@H]2c3ccc(C4=CCCC4)c(=O)n3C[C@H]2[C@@H]1CO	1.1[25 µM]
CCC1=C(CC2NCCc3ccccc32)CC2c3cc(OC)c(OC)cc3CCN2C1 (configuration not stated)	54.7*
